From PubChem BioAssay come the findings set out here.

Structures are written as SMILES. Unmarked numbers belong to inactive results. Active and inactive are the calls of the source. Cut-off read from the data, not from the text of the source, unless noted: active = inhibition above about 44%; inactive = the rest.

The first experiment deals with Steroidogenic factor 1 (Homo sapiens) (UniProt Q13285). In words: SF1 (NR5A1) inverse agonists, counter-screen for LRH-1 inverse agonist project, cell-based, luminescence, high throughput (AID 651614).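 Note: cells cotransfected with StAR promoter reporter and SF1 expression vector; 0% = vehicle on cells with receptor and 100% = vehicle on cells lacking receptor.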 As to conditions: cell-based SF1 luciferase reporter, at 3.6 µM, hits give high values.
Sequence of Steroidogenic factor 1 (Homo sapiens) (Q13285 whole entry, looked up): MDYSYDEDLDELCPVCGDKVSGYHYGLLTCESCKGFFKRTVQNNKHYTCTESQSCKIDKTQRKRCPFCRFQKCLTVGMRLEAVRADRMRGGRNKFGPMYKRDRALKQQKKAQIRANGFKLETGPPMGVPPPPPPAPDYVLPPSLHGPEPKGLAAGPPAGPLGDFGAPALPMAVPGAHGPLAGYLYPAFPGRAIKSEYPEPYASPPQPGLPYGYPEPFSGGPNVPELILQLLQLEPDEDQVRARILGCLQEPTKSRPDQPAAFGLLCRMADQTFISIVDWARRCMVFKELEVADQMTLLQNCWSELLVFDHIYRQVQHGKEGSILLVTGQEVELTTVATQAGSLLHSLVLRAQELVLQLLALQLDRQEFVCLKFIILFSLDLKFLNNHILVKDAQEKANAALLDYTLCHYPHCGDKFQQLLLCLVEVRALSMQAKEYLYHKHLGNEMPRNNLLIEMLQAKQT
For `CC(=O)Oc1ccc(N(C(C)=O)S(=O)(=O)c2ccccc2)c2ccccc12`, the inhibition was 34.9%.

As for `CCc1c(C)nc(SCC(=O)Nc2ccc3c(c2)OCCO3)[nH]c1=O`, the inhibition was 54.7% (active).

For the compound `O=C(CCl)NCCCN(C(=O)C(Cl)Cl)c1ccc([N+](=O)[O-])cc1`, the inhibition was 53.5% (active).

As for `CCOc1ccc(Br)cc1C1=NN(C(C)=O)C(c2ccc([N+](=O)[O-])s2)O1` (stereo not given), the inhibition was 63.2% (active).

For the compound `COc1ccc(NC(=O)Cn2c(C)cc(=O)c3ccccc32)cc1`, the inhibition is 53.2% (active).

`Cc1cc(=O)oc2cc(OCC(=O)N3CCN(C(=O)C4COc5ccccc5O4)CC3)ccc12` (stereo not given): the inhibition is 42.1%.

Take `COc1ccc(OCCNC(=O)C2(C)CCN2Cc2ccc3ccccc3c2)cc1` (stereo not given): the inhibition was 43.2% (active).

Take `CCOc1ccc(NC(=O)COC(=O)c2ncc(Cl)c(Cl)c2Cl)cc1`: the inhibition is 36.8%.

Regarding `Oc1[nH]c2ccc(Br)cc2c1N=NC(=S)N1CCOCC1`, the inhibition is 87.7% (active).

Regarding `C#CCSc1nsc(SCC#C)c1C#N`, the inhibition was 50.9% (active).

In the case of `c1ccc(-c2nc(NCc3cccnc3)c3oc4ccccc4c3n2)cc1`, the inhibition was 60.6% (active).

In the case of `O=C(CSc1n[nH]c(-c2ccccn2)n1)Nc1ccc(Cl)cc1`, the inhibition is 67.1% (active).

For the compound `COc1ccc(NC(=O)COC(=O)c2c(-c3ccccc3)noc2C)cc1`, the inhibition is 66.1% (active).

In the case of `CCOc1ccc2c(c1)sc(N)[n+]2Cc1cc(C)cc2cccnc12`, the inhibition was 32.1%.

For `COc1cccc(-c2nc(NCC3CCCO3)c3ccccc3n2)c1O` (stereo not given), the inhibition was 59.1% (active).

As to `CN(C)c1ccc(NC(=O)CN2CCC(NC(=O)C3CCCCC3)CC2)cc1`, the inhibition is 54.1% (active).

With `Cn1ncc(Cl)c1C(=O)NCc1ccc2c(c1)OCO2`, the inhibition is 50.1% (active).

As to `Cc1ccccc1NC(=S)NCc1ccc2[nH]c3c(c2c1)CCCC3`, the inhibition is 28.9%.

For the compound `C#CCN(C[C@@H]1[C@@H](OC(=O)NCc2ccc(OC)c(OC)c2)[C@@H](OC(=O)NCc2ccc(OC)c(OC)c2)CN(C(=O)OC(C)C)N1C(=O)OC(C)C)S(=O)(=O)c1ccc(C)cc1`, the inhibition was 30.1%.

Turning to `CC1(C)CC(=O)C=C(c2cccs2)C1`, the inhibition was 57.8% (active).

In the case of `CN(C)c1nnnn1-c1cccc(Oc2ncc(C(F)(F)F)cc2Cl)c1`, the inhibition was 38.3%.

In the case of `CN1c2ccccc2C(C)(C)C12C=Nc1c(cc(N3CCOCC3)c3ccccc13)O2` (stereo not given), the inhibition is 21.1%.

On to `C#Cc1cc(N2CCN(C(=O)c3ccoc3)CC2)n2nc(-c3cccc(Cl)c3)cc2n1`, for which the inhibition was 62.4% (active).

As to `COc1ccc(NC(=S)NCCc2ccc(F)cc2)c(OC)c1`, the inhibition was 18.5%.

`O=C1c2cc(F)ccc2-n2c1nc1ccccc1c2=O`: the inhibition was 73.9% (active).

Take `Cc1no[n+]([O-])c1COc1ccc(/C=N/n2nnnc2N)cc1`: the inhibition was 48.4% (active).

For the compound `CCOc1ccc(C(=O)c2cc([N+](=O)[O-])ccc2Cl)cc1`, the inhibition is 39.5%.

On to `CCCc1nnc(SCC(=O)Nc2ccc(C(=O)OCC)cc2)o1`, for which the inhibition was 60.7% (active).

Turning to `Cc1cc(C(=O)CSc2nnnn2C)c(C)n1CCc1ccc(F)cc1`, the inhibition is 48% (active).

With `CC(C)N1CCc2c(sc(NC(=O)c3ccc([N+](=O)[O-])o3)c2C(N)=O)C1`, the inhibition was 56.4% (active).

Take `CCCCNC(=O)COC(=O)c1c2c(nc3ccccc13)/C(=C/c1cccs1)CC2`: the inhibition was 26.4%.

Turning to `CS/C(=C\[N+](=O)[O-])Nc1ccc(OC(F)(F)F)cc1`, the inhibition is 84.6% (active).

Take `COc1ccc(NC(=O)CSc2nnc(-c3ccccn3)n2N)cc1Cl`: the inhibition was 49.4% (active).

Consider `C#Cc1ccc(NC(=O)C2(C)CCN2C(=O)Cc2ccc(C(C)(C)C)cc2)cc1` (stereo not given), for which the inhibition is 39%.

Take `Cc1cc(OCC(=O)Nc2ccc(OCc3ccccc3)cc2)nc(C(C)C)n1`: the inhibition is 32.4%.

Turning to `O=c1c2ccc(Cl)cc2nc(-c2cccc(C(F)(F)F)c2)n1O`, the inhibition was 35.4%.

Regarding `Cc1ccc(C(=O)N/N=C\c2ccc([N+](=O)[O-])o2)cn1`, the inhibition is 57% (active).

In the case of `Cc1cc(OCC(=O)Nc2nccs2)c2c(C)c(C)c(=O)oc2c1`, the inhibition was 66.2% (active).

In the case of `Cc1ccc(C)c(NC(=O)CSc2nnc(-c3n[nH]c4ccccc34)o2)c1`, the inhibition was 50.4% (active).

Take `COc1ccc(-c2cc(NC=O)c3ncc(-c4ccc(C(C)=O)cc4)n3c2)cn1`: the inhibition is 59% (active).

System in the next experiment: not listed separately
In words: VP16 transactivation reporter inhibitors, counter-screen for LRH-1 inverse agonist project, cell-based, luminescence, high throughput (AID 651615; in the data active = inhibition above about 33%). Conditions: Gal4-VP16 luciferase reporter cells, at 3.6 µM, hits give high values.
Take `CC(=O)Oc1ccc(N(C(C)=O)S(=O)(=O)c2ccccc2)c2ccccc12`: the inhibition is -3.17%.

As for `CCc1c(C)nc(SCC(=O)Nc2ccc3c(c2)OCCO3)[nH]c1=O`, the inhibition was -6.83%.

In the case of `O=C(CCl)NCCCN(C(=O)C(Cl)Cl)c1ccc([N+](=O)[O-])cc1`, the inhibition is -8.07%.

For the compound `CCOc1ccc(Br)cc1C1=NN(C(C)=O)C(c2ccc([N+](=O)[O-])s2)O1` (stereo not given), the inhibition was -1.66%.

Regarding `COc1ccc(NC(=O)Cn2c(C)cc(=O)c3ccccc32)cc1`, the inhibition is 35.1% (active).

Consider `Cc1cc(=O)oc2cc(OCC(=O)N3CCN(C(=O)C4COc5ccccc5O4)CC3)ccc12` (stereo not given), for which the inhibition is -11%.

With `COc1ccc(OCCNC(=O)C2(C)CCN2Cc2ccc3ccccc3c2)cc1` (stereo not given), the inhibition was 1.36%.

As to `CCOc1ccc(NC(=O)COC(=O)c2ncc(Cl)c(Cl)c2Cl)cc1`, the inhibition is -18.7%.

For `Oc1[nH]c2ccc(Br)cc2c1N=NC(=S)N1CCOCC1`, the inhibition is 55.5% (active).

As to `C#CCSc1nsc(SCC#C)c1C#N`, the inhibition is -20%.

As to `c1ccc(-c2nc(NCc3cccnc3)c3oc4ccccc4c3n2)cc1`, the inhibition was -22.9%.

For `O=C(CSc1n[nH]c(-c2ccccn2)n1)Nc1ccc(Cl)cc1`, the inhibition was 41.4% (active).

For `COc1ccc(NC(=O)COC(=O)c2c(-c3ccccc3)noc2C)cc1`, the inhibition is -5.04%.

On to `CCOc1ccc2c(c1)sc(N)[n+]2Cc1cc(C)cc2cccnc12`, for which the inhibition was 39.5% (active).

Turning to `COc1cccc(-c2nc(NCC3CCCO3)c3ccccc3n2)c1O` (stereo not given), the inhibition is -15.4%.

As for `CN(C)c1ccc(NC(=O)CN2CCC(NC(=O)C3CCCCC3)CC2)cc1`, the inhibition was -3.68%.

As for `Cn1ncc(Cl)c1C(=O)NCc1ccc2c(c1)OCO2`, the inhibition is 15.7%.

`Cc1ccccc1NC(=S)NCc1ccc2[nH]c3c(c2c1)CCCC3`: the inhibition was 9.36%.

As for `C#CCN(C[C@@H]1[C@@H](OC(=O)NCc2ccc(OC)c(OC)c2)[C@@H](OC(=O)NCc2ccc(OC)c(OC)c2)CN(C(=O)OC(C)C)N1C(=O)OC(C)C)S(=O)(=O)c1ccc(C)cc1`, the inhibition was 10.3%.

On to `CC1(C)CC(=O)C=C(c2cccs2)C1`, for which the inhibition is 6.36%.

Turning to `CN(C)c1nnnn1-c1cccc(Oc2ncc(C(F)(F)F)cc2Cl)c1`, the inhibition is -5.85%.

Regarding `CN1c2ccccc2C(C)(C)C12C=Nc1c(cc(N3CCOCC3)c3ccccc13)O2` (stereo not given), the inhibition is 4.98%.

`C#Cc1cc(N2CCN(C(=O)c3ccoc3)CC2)n2nc(-c3cccc(Cl)c3)cc2n1`: the inhibition is 23.7%.

In the case of `COc1ccc(NC(=S)NCCc2ccc(F)cc2)c(OC)c1`, the inhibition was -8.33%.

As to `O=C1c2cc(F)ccc2-n2c1nc1ccccc1c2=O`, the inhibition is 67.9% (active).

Consider `Cc1no[n+]([O-])c1COc1ccc(/C=N/n2nnnc2N)cc1`, for which the inhibition is 0.06%.

Take `CCOc1ccc(C(=O)c2cc([N+](=O)[O-])ccc2Cl)cc1`: the inhibition was -1.79%.

As to `CCCc1nnc(SCC(=O)Nc2ccc(C(=O)OCC)cc2)o1`, the inhibition was -15.5%.

As to `Cc1cc(C(=O)CSc2nnnn2C)c(C)n1CCc1ccc(F)cc1`, the inhibition is -3.7%.

With `CC(C)N1CCc2c(sc(NC(=O)c3ccc([N+](=O)[O-])o3)c2C(N)=O)C1`, the inhibition is -8.36%.

As to `CCCCNC(=O)COC(=O)c1c2c(nc3ccccc13)/C(=C/c1cccs1)CC2`, the inhibition was 37.3% (active).

As for `CS/C(=C\[N+](=O)[O-])Nc1ccc(OC(F)(F)F)cc1`, the inhibition was 9.63%.

`COc1ccc(NC(=O)CSc2nnc(-c3ccccn3)n2N)cc1Cl`: the inhibition was 2.01%.

On to `C#Cc1ccc(NC(=O)C2(C)CCN2C(=O)Cc2ccc(C(C)(C)C)cc2)cc1` (stereo not given), for which the inhibition is 43.9% (active).

In the case of `Cc1cc(OCC(=O)Nc2ccc(OCc3ccccc3)cc2)nc(C(C)C)n1`, the inhibition was 15.2%.

In the case of `O=c1c2ccc(Cl)cc2nc(-c2cccc(C(F)(F)F)c2)n1O`, the inhibition was 46.2% (active).

As to `Cc1ccc(C(=O)N/N=C\c2ccc([N+](=O)[O-])o2)cn1`, the inhibition is 0.83%.

For `Cc1cc(OCC(=O)Nc2nccs2)c2c(C)c(C)c(=O)oc2c1`, the inhibition was -127%.

For `Cc1ccc(C)c(NC(=O)CSc2nnc(-c3n[nH]c4ccccc34)o2)c1`, the inhibition is 5.08%.

`COc1ccc(-c2cc(NC=O)c3ncc(-c4ccc(C(C)=O)cc4)n3c2)cn1`: the inhibition was -15.1%.
